This is a sample that favours compounds with a hit; in the whole collection about 4.1% have one here.
IDE act – boosts human insulin-degrading enzyme activity in HEK cells | FAbeta-B cleavage, fluorescence polarization; 0% vehicle, 100% cell-free pure enzyme wells | activation, % at 5.96 µM | hit rate 0.073% among 340,000;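 active means activation above the mean of all tested compounds plus 3 SD, set per screening campaign, cut at about 17% in these data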
ALR inh – human ALR oxidase inhibition via reduced H2O2. AID 485317. hit rate 3.8% among 290,000. purified ALR, DTT oxidation, H2O2 HRP-luminol luminescence. inhibition, % (test concentration not listed). P55789;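 active means mean replicate inhibition above about 79%, with every replicate also reaching it, limit read from the data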
Target sequence (P55789 whole entry, looked up): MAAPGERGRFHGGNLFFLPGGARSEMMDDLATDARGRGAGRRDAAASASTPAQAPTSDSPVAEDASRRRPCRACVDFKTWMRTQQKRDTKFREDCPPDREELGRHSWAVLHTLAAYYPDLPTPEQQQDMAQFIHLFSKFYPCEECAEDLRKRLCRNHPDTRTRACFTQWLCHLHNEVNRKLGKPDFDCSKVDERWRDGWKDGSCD
PfM18AAP inh – PfM18AAP enzyme inhibition; recombinant PfM18AAP, H-Glu-NHMec fluorogenic cleavage; inhibition, % at 7.35 µM; hit rate 1.2% among 290,000; AID 1822;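 active means inhibition above the campaign mean inhibition over all tested compounds plus 3 SD, cut at about 28% in these data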;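 further: 0% = plate median of test compound wells and 100% = 2 mM ZnCl2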
PolyA inh – inhibitors of polyadenylation in S. cerevisiae. activity score, % at 12 µM. AID 1875. S. cerevisiae SKY197-pL101 polyadenylation reporter, beta-gal luminescence; efflux-impaired pdr1/pdr3 knockout yeast; score 100 = 6 SD above DMSO. hit rate 0.02% among 300,000;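 active means lowest replicate activity score at least 50, where 100 means six control SD above control mean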;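 further: yeast exposed to compound for 9 h at 30 °C; higher score means more reporter readthrough which indicates perturbed polyadenylation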
CaV13 ICDI inh – Disruptors of the CACNA1D IQ motif to Ca2+-dependent inactivation inhibitor domain association, primary screening, Förster resonance energy transfer in intact living …; hit rate 0.098% among 340,000; AID 743397; inhibition, % at 12.3 µM; HEK cells, CFP/YFP FRET ICDI-IQ, plate reader, 10 min; percent FRET-ratio fall versus neutral wells;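 active means mean replicate inhibition of at least 30% and at least 1% of replicates passing that level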;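 further: 0% = median of the neutral control wells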
IDE cell inh – inhibits human insulin-degrading enzyme in HEK cells | AID 434962 | FAbetaB cleavage, fluorescence polarization | inhibition, % at 5.59 µM | hit rate 0.41% among 320,000;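 active means percent inhibition above the average of all tested compounds plus 3 SD, set per screening campaign, cut at about 16% in these data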;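 further: IDE supplied by intact live HEK cells; FP after avidin binding of uncleaved biotin substrate so inhibition keeps polarization high; 0% = DMSO wells and 100% = 60 µM reference IDE inhibitor Ii1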
* hit, by the source's call; u = inconclusive; x = no result shown.

SMILES | IDE act | ALR inh | PfM18AAP inh | PolyA inh | CaV13 ICDI inh | IDE cell inh
CC(NC(=O)COc1ccccc1F)C1CC2CCC1C2 (stereo unspecified) | -1 | -22 | 1 | -5 | -5 | 0
O=C1OC(c2ccccc2)=C/C1=C/N1CCCCC1 | -2 | 85* | 2 | 0 | -4 | 1
Cc1ccc(NC(=O)CSc2nnc(C)c(=O)[nH]2)cc1C | -4 | 95* | 7 | 4 | -5 | -6
O=C(NCC(c1ccco1)N1CCCCC1)c1cccc(NS(=O)(=O)c2ccc(Br)cc2)c1 (stereo unspecified) | 6 | 3 | x | u | -2 | -10
CC(=O)c1sc(NC(=O)C2CCCN2S(=O)(=O)c2ccccc2F)nc1C (stereo unspecified) | 3 | x | x | x | -4 | -3
CCNC(=S)NN(c1ccccc1)c1ccccc1 | 12 | 98* | -15 | -16 | x | 1
O=C(Cn1cnc2scc(-c3cccc([N+](=O)[O-])c3)c2c1=O)NCc1ccco1 | 3 | x | -7 | 11 | -5 | -3
CCN(CC)c1ccc(CNC23CN4CN(CN(C4)C2)C3)cc1 | 5 | 98* | 6 | 5 | -8 | -2
Cc1cc(C)nc(SCc2ccc(C(=O)N/N=C/c3ccco3)cc2)n1 | -6 | 10 | 2 | -15 | -4 | -5
OC(COCc1cccs1)CN1CCN(c2cccc(Cl)c2)CC1 (stereo unspecified) | 5 | 91* | -4 | -13 | -3 | 5
CCOc1ccc(S(=O)(=O)NNS(=O)(=O)c2ccc(C)cc2C)cc1 | 3 | 99* | 15 | 12 | -19 | 8
O=C1CC(=O)CC(c2ccco2)C1 | 9 | x | 28* | x | -5 | -3
CCC(C(=O)Nc1ccc(C(=O)O)cc1NC(=O)C(CC)c1ccccc1)c1ccccc1 (stereo unspecified) | 6 | -1 | 3 | 0 | -5 | 4
Cc1nnc(NC(=O)CSc2ccc(-c3ccco3)nn2)s1 | -3 | 97* | 5 | 9 | -5 | 7
COc1ccc(OC)c(NC(=O)C(=O)N/N=C(\C)CC(=O)Nc2ccc(Cl)cn2)c1 | -2 | -1 | -4 | -12 | -4 | 2
CCN(C(=O)COC(=O)CNS(=O)(=O)c1ccc(C)cc1)C1CCS(=O)(=O)C1 (stereo unspecified) | x | x | x | x | -5 | x
O=c1c(Sc2ccccc2)c(C(F)(F)F)[nH]n1-c1ccccc1 | 7 | 35 | 4 | -16 | x | 1
O=C(CSc1ncccn1)Nc1ncc(C(F)(F)F)cc1Cl | 0 | 0 | 13 | 5 | 4 | -5
CCCOc1ccc(-c2cnc(N)s2)cc1 | -3 | 98* | 2 | -15 | -7 | 2
Cc1cc2cc(C=C(C#N)C#N)c(Cl)nc2cc1C | -1 | 98* | 3 | -17 | -50 | 3
COc1ccccc1NC(=O)/C(C#N)=C/c1cccnc1 | 2 | 37 | 7 | 10 | -10 | 0
COc1ccc(-c2cc(C(=O)NC3=NCCS3)c3ccccc3n2)cc1OC | 1 | 98* | -1 | 11 | -3 | 1
CCOC(=O)CN1CCCc2nc(-c3ccc(OC)cc3)ccc21 | x | x | x | x | -9 | x
Cc1ccc(/C=N/n2c(-c3cccnc3)n[nH]c2=S)s1 | 2 | 76* | 19 | 1 | -5 | -5
CCOCC(=O)Nc1nc2ccc(OCC)cc2s1 | 2 | 47 | 1 | 23 | -5 | 1
SMILES | IDE act | ALR inh | PfM18AAP inh | PolyA inh | CaV13 ICDI inh | IDE cell inh
c1ccc2c(CSCCc3ccncc3)cccc2c1 | 2 | 100* | -1 | -11 | -1 | -2
CCOC(=O)/C(=N\Nc1ccc(Br)cc1)N1CC(C)OC(C)C1 (stereo unspecified) | -2 | 100* | 8 | -9 | x | -6
COc1cc(NC(=O)COC(=O)CCCC2=NS(=O)(=O)c3ccccc3N2)cc(OC)c1 | 7 | -2 | -4 | 5 | -2 | 3
CC(C)Cc1nnc(NC(=O)CSc2ccccn2)s1 | -1 | -14 | 17 | 5 | -4 | 2
Nc1nnc(CCC2CCCCC2)s1 | -3 | 1 | -2 | -20 | -8 | -2
CCc1ccc(-c2cc(C)no2)cc1S(=O)(=O)N1CCN(c2ccc(F)cc2)CC1 | 8 | -1 | 3 | 3 | -3 | 0
Cc1nnc(Sc2nc3ccccc3o2)c2ccccc12 | 6 | 97* | -4 | -1 | x | -1
CCN(CCCNS(=O)(=O)c1ccc2c(c1)CCN2C(C)=O)c1cccc(C)c1 | -2 | 97* | -9 | -19 | -6 | -5
Cc1ccc(C)c(S(=O)(=O)N2CCN(C(=O)c3cc(-c4cccs4)nn3-c3ccccc3)CC2)c1 | 3 | -4 | x | 14 | -6 | -7
O=C(O)CCN1C(=O)/C(=C\c2ccc(-c3nc4ccccc4s3)o2)SC1=S | -6 | 98* | -4 | -2 | x | 1
CNc1nnc(SCC(=O)c2cc(C)n(C3CC3)c2C)s1 | -4 | 92* | x | x | -5 | 5
CCSc1ccc2c(c1)N(CCCN1CCN(C)CC1)c1ccccc1S2 | 8 | 97* | x | x | -5 | 1
CCN1CCN(c2ccc(NC(=O)c3ccc(Cl)c(S(=O)(=O)N4CCCC4)c3)cc2)CC1 | 4 | x | x | x | -5 | x
Nc1ccc(N2CCN(c3ccccc3)CC2)c(F)c1 | -2 | 79* | 7 | -8 | -4 | 2
CCC1C(=O)N=C(SCC(=O)Nc2nc3ccccc3s2)NC1=O (stereo unspecified) | 6 | 99* | -2 | -4 | -2 | -2
Cc1ccc(NC(=O)CSCC(=O)NCc2cccc(C(F)(F)F)c2)cc1 | 6 | -5 | x | -8 | -2 | 5
COc1cccc(C(=O)Nc2sc(C(C)C)cc2C(N)=O)c1OC | 0 | 54 | 3 | -6 | -2 | 7
Cn1c(/C=C/c2cccc([N+](=O)[O-])c2)c([N+](=O)[O-])c(=O)n(C)c1=O | 8 | 98* | 24 | -9 | -5 | 4
Cc1noc(C)c1COC(=O)CCN1c2ccccc2Sc2ccccc21 | 2 | 93* | 4 | -8 | -6 | 5
Cc1cc(C)cc(NC(=O)CSc2nnc(CN3CCOCC3)n2C)c1 | -15 | -67 | 3 | 2 | -5 | 10
Oc1ccccc1/C=N/NC(=S)NCCc1ccccc1 | 1 | 11 | 29* | -10 | -4 | x
CC(Sc1nncs1)C(=O)Nc1ccc2c(c1)OCO2 (stereo unspecified) | -3 | -20 | 10 | 3 | -4 | -7
C=CCn1c(N)c(C(=O)N2CCOCC2)sc1=S | 0 | 99* | -1 | 2 | -9 | -1
